Assay results from publication PMC5540273 (PLoS ONE, 2017).

How the values were obtained:
Settings in all cases: concentration: 1 μM, replicates: in singlicate; n = 1
[1] = system: PIM1
[2] = system: PIM2
[3] = system: PIM3
[4] = system: PIP5K1A
[5] = system: PIP5K1C
[6] = system: PIP5K2B
[7] = system: T1, PIP5K2C
T1 construct: gene PIP4K2C

[8] = system: T2, PKAC-alpha
T2 construct: gene PRKACA

[9] = system: T3, PKAC-beta
T3 construct: gene PRKACB

[10] = system: PKMYT1
[11] = system: PKN1
[12] = system: PKN2
[13] = system: PLK1
[14] = system: PLK2
[15] = system: PLK3
[16] = system: PLK4
[17] = system: PRKCD
[18] = system: PRKCE
[19] = system: PRKCH
[20] = system: PRKCI
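Also: KINOMEscan kinase panel screen.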

SMILES | %Inh [1] [%] | %Inh [2] [%] | %Inh [3] [%] | %Inh [4] [%] | %Inh [5] [%] | %Inh [6] [%] | %Inh [7] [%] | %Inh [8] [%] | %Inh [9] [%] | %Inh [10] [%] | %Inh [11] [%] | %Inh [12] [%] | %Inh [13] [%] | %Inh [14] [%] | %Inh [15] [%] | %Inh [16] [%] | %Inh [17] [%] | %Inh [18] [%] | %Inh [19] [%] | %Inh [20] [%]
CCn1c(-c2ccccn2)nc2cnccc21 [SB-736398] | 0 | 0 | 0 | 6 | 34 | 7 | 32 | 92.9 | 6 | 0 | 0 | 11 | 0 | 0 | 0 | 0 | 0 | 10 | 0 | 30
CN1C(=O)C(Nc2ccc(Cl)c(C(=O)O)c2)=C(c2ccc(Cl)cc2)C1=O [SB-404290] | 0 | 0 | 0 | 11 | 0 | 0 | 0 | 0 | 4 | 0 | 91.6 | 31 | 18 | 24 | 18 | 0 | 0 | 35 | 0 | 0
Cn1ccc2ncnc(Oc3ccc(NC(=O)Nc4ccccc4)cc3)c21 | 8 | 13 | 22 | 0 | 5 | 5 | 1 | 16 | 17 | 16 | 2 | 0 | 0 | 0 | 0 | 11 | 7 | 4 | 0 | 11
Cc1nnc(-c2ccc3occ(-c4ccc(S(C)=O)cc4)c3c2)[nH]1 (stereo not drawn) | 32 | 58 | 35 | 0 | 63 | 35 | 61 | 9 | 0 | 21 | 0 | 0 | 0 | 14 | 7 | 11 | 13 | 7 | 0 | 0
Cc1cc(-c2ccc3c(c2)CC[C@@H](N[C@@H](C)c2ccccc2)C3)cnc1N.Cl [GW412617] | 11 | 0 | 0 | 0 | 34 | 14 | 0 | 0 | 9 | 0 | 8 | 0 | 16 | 0 | 0 | 0 | 7 | 0 | 17 | 0
C[C@@H]1CCCCN1c1cc(-c2ccc3c(N)n[nH]c3c2)nc(N)n1 [GSK2258759] | 0 | 0 | 7 | 0 | 44 | 4 | 0 | 0 | 0 | 2 | 6 | 0 | 0 | 0 | 0 | 42 | 0 | 0 | 0 | 22
CCCc1ccc(S(=O)(=O)NC2CCN(c3ccnc(Nc4ccc(F)cc4)n3)C2)cc1 (stereo not drawn) [GSK1379715] | 0 | 0 | 0 | 19 | 42 | 10 | 47 | 81 | 0 | 12 | 7 | 0 | 0 | 0 | 0 | 0 | 0 | 17 | 11 | 0
O=C1NC(=O)C(N2CCc3ccccc32)=C1c1ccccc1Cl [SB-373598] | 0 | 9 | 7 | 0 | 29 | 35 | 1 | 22 | 39 | 11 | 0 | 13 | 14 | 0 | 0 | 12 | 19 | 3 | 30 | 0
COc1cc2ncn(-c3cc(OCC4CCCO4)c(C(N)=O)s3)c2cc1OC (stereo not drawn) [GSK204607] | 17 | 0 | 0 | 6 | 84 | 9 | 33 | 0 | 0 | 0 | 0 | 0 | 98.9 | 99.4 | 98.3 | 0 | 0 | 2 | 0 | 100
Cc1cccc(-c2nc(-c3ccc(S(C)(=O)=O)cc3)sc2-c2ccnc(NCCc3ccccc3)c2)c1 | 0 | 9 | 0 | 2 | 17 | 22 | 7 | 0 | 17 | 0 | 6 | 13 | 0 | 5 | 0 | 7 | 8 | 0 | 14 | 6
CS(=O)(=O)c1ccc(-c2c(-c3ncn[nH]3)sc(N3CCOCC3)c2C#N)cc1 | 0 | 0 | 0 | 0 | 0 | 14 | 0 | 0 | 7 | 0 | 17 | 0 | 8 | 8 | 16 | 28 | 41 | 42 | 5 | 24
Cc1cccc(-c2nc(C)cc(Nc3ccncc3)n2)n1 [GSK257997] | 19 | 0 | 37 | 0 | 39 | 7 | 0 | 3 | 17 | 12 | 0 | 0 | 5 | 0 | 0 | 1 | 15 | 0 | 5 | 12
Cn1cncc1-c1ccc2ncnc(Nc3ccc(OCc4ccccc4)cc3)c2c1 [GW320571] | 0 | 2 | 0 | 0 | 16 | 17 | 76 | 0 | 8 | 8 | 1 | 0 | 9 | 0 | 0 | 0 | 0 | 14 | 14 | 32
COc1cccc(-c2cc(-c3c[nH]nc3-c3ccccn3)ccn2)c1 [GW680338] | 0 | 0 | 0 | 19 | 69 | 21 | 55 | 0 | 0 | 0 | 0 | 7 | 13 | 0 | 7 | 0 | 12 | 13 | 1 | 0
Cc1cccc(-c2nc(Nc3cccc(C(N)=O)c3)c3ccccc3n2)n1 [GW876019] | 3 | 9 | 4 | 12 | 50 | 0 | 50 | 0 | 36 | 32 | 0 | 0 | 0 | 0 | 4 | 0 | 7 | 0 | 0 | 24
